Assay [1] is described as follows: BSK_3C_TissueFactor: BioMAP Diversity Plus: 3C Assay for Tissue Factor Biomarker Activity (AID 2282997). To be noted: BioMAP 3C HUVEC, tissue factor biomarker readout; actives raise or lower the signal. In outline: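 Dosing of human umbilical vein endothelial cells preceded a 24 h incubation. Tissue Factor was then read by ELISA, with increases and decreases both scored relative to DMSO controls.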

Assay [2] can be described thus: BSK_3C_VCAM1: BioMAP Diversity Plus: 3C Assay for Vascular cell adhesion molecule 1 (VCAM1) Biomarker Activity (AID 2282999). The following applies: BioMAP 3C HUVEC, VCAM1 ELISA, cytokine-stimulated; actives raise or lower the signal. In outline:
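Human umbilical vein endothelial cells were dosed with compound for 24 h, after which cell-surface VCAM-1 was quantified by ELISA. Bidirectional curve fitting used DMSO as negative control and activity baseline.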
A general note: In an ELISA, binding on a coated surface is turned into a signal by an enzyme label.

Read-out in assay [3]: Monokine induced gamma interferon (MIG), CXCL9 (gene 4283)
The assay can be described thus: BSK_3C_MIG: BioMAP Diversity Plus: 3C Assay for Monokine induced gamma interferon (MIG) Biomarker Activity (AID 2283021).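 For AC50: MIG protein level measured by immunoassay in the treated endothelial cultures.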 To be noted: primary human endothelial cells (HUVEC); actives raise or lower the signal. The method, boiled down:
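Primary human umbilical vein endothelial cells in the 3C system were exposed to chemical for 24 h, after which MIG was quantified by ELISA. Activity was fitted bidirectionally against DMSO as negative control and baseline.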

Read-out in assay [4]: Monokine induced gamma interferon (MIG), CXCL9 (gene 4283)
In words: BSK_BE3C_MIG: BioMAP Diversity Plus: BE3C Assay for Monokine induced gamma interferon (MIG) Biomarker Activity (AID 2283035). The following applies: primary human bronchial epithelial cells; actives raise or lower the signal. In outline: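 ELISA read-out of MIG in human lung bronchial epithelial primary cultures, 24 h post-dosing. Bidirectional curve fit vs DMSO baseline.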

Read-out in assay [5]: Transforming growth factor beta 1 (TGFb1), TGFB1 (gene 7040)
In words: BSK_BE3C_TGFb1: BioMAP Diversity Plus: BE3C Assay for Transforming growth factor beta 1 (TGFb1) Biomarker Activity (AID 2283036). The following applies: primary human bronchial epithelial cells; actives raise or lower the signal. The method, boiled down: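 Human primary bronchial epithelial cells (BE3C system) were dosed with chemical and TGF-b1 levels measured by ELISA at 24 h. Activity was fitted bidirectionally relative to DMSO negative control as baseline.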

Read-out in assay [6]: Plasminogen activator inhibitor-1 (PAI1), SERPINE1 (gene 5054)
The assay can be described thus: BSK_BE3C_PAI1: BioMAP Diversity Plus: BE3C Assay for Plasminogen activator inhibitor-1 (PAI1) Biomarker Activity (AID 2283037). To be noted: primary human bronchial epithelial cells; actives raise or lower the signal. In outline: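 Human primary bronchial epithelial cells were exposed to chemical for 24 h, then PAI-1 was quantified by ELISA. Activity was fitted bidirectionally relative to the DMSO negative control baseline.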

Read-out in assay [7]: urokinase plasminogen activator (uPA), PLAU (gene 5328)
The assay can be described thus: BSK_BE3C_uPA: BioMAP Diversity Plus: BE3C Assay for urokinase plasminogen activator (uPA) Biomarker Activity (AID 2283038).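 Note: uPA protein level quantified by ELISA in cell cultures; uPA read one day after compound addition.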 To be noted: primary human bronchial epithelial cells; actives raise or lower the signal. In outline: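 ELISA for uPA on human primary bronchial epithelial cultures 24 h post-treatment, gain or loss against DMSO. Parallel SRB staining (0.1% after 10% TCA fixation, 560 nm) assessed overt cytotoxicity.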

Read-out in assay [8]: Tissue plasminogen activator (tPA), PLAT (gene 5327)
The assay can be described thus: BSK_BE3C_tPA: BioMAP Diversity Plus: BE3C Assay for Tissue plasminogen activator (tPA) Biomarker Activity (AID 2283041).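 For outcome: tPA level quantified by ELISA one day after compound addition.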 To be noted: primary human bronchial epithelial cells; actives raise or lower the signal. The method, boiled down: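 Human primary bronchial epithelial cells were dosed with chemical and tPA biomarker levels measured by ELISA 24 hours later. Activity was fitted bidirectionally against DMSO as negative control and baseline.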

Read-out in assay [9]: serum amyloid A (SAA), SAA1 (gene 6288)
In words: BSK_CASM3C_SAA: BioMAP Diversity Plus: CASM3C Assay for serum amyloid A (SAA) Biomarker Activity (AID 2283049).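 Note: SAA protein level quantified by ELISA.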 The following applies: primary human coronary artery smooth muscle cells; actives raise or lower the signal.

Read-out in assay [10]: Vascular cell adhesion molecule 1 (VCAM1), VCAM1 (gene 7412)
The assay can be described thus: BSK_CASM3C_VCAM1: BioMAP Diversity Plus: CASM3C Assay for Vascular cell adhesion molecule 1 (VCAM1) Biomarker Activity (AID 2283055).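 Note: VCAM-1 protein level quantified by ELISA on the cells.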 The following applies: primary human coronary artery smooth muscle cells; actives raise or lower the signal.

Read-out in assay [11]: Collagen III, COL3A1 (gene 1281)
In words: BSK_hDFCGF_CollagenIII: BioMAP Diversity Plus: hDFCGF Assay for Collagen III Biomarker Activity (AID 2283056). To be noted: primary human foreskin fibroblasts; actives raise or lower the signal. The method, boiled down: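 ELISA readout of Collagen III in human dermal (foreskin) fibroblasts, taken 24 h post-treatment. Gain or loss relative to DMSO vehicle fitted in both directions.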

Read-out in assay [12]: Macrophage colony-stimulating factor (MCSF), CSF1 (gene 1435)
The assay can be described thus: BSK_hDFCGF_MCSF: BioMAP Diversity Plus: hDFCGF Assay for Macrophage colony-stimulating factor (MCSF) Biomarker Activity (AID 2283060). The following applies: primary human foreskin fibroblasts; actives raise or lower the signal. In outline:
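M-CSF levels read by ELISA at 24 h post-dosing in human skin fibroblasts. Parallel cultures stained with SRB assessed cytotoxicity at the same time point; response fitted in both directions against the DMSO baseline.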

Read-out in assay [13]: Interleukin-1 alpha (IL1a), IL1A (gene 3552)
The assay can be described thus: BSK_KF3CT_IL1a: BioMAP Diversity Plus: KF3CT Assay for Interleukin-1 alpha (IL1a) Biomarker Activity (AID 2283070). To be noted: primary human keratinocytes with fibroblasts; actives raise or lower the signal. The method, boiled down: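 Human keratinocyte plus foreskin fibroblast primary co-culture, sampled 24 h after chemical dosing. IL-1a measured by ELISA; responses fitted bidirectionally against DMSO baseline (negative control), so gain or loss of signal both count.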

Read-out in assay [14]: TIMP metallopeptidase inhibitor 2 (TIMP2), TIMP2 (gene 7077)
In words: BSK_KF3CT_TIMP2: BioMAP Diversity Plus: KF3CT Assay for TIMP metallopeptidase inhibitor 2 (TIMP2) Biomarker Activity (AID 2283071). The following applies: primary human keratinocytes with fibroblasts; actives raise or lower the signal. In outline: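 Human primary keratinocyte/foreskin fibroblast co-culture dosed with chemical and sampled at 24 h. TIMP-2 levels quantified by ELISA; bidirectional fitting against DMSO negative control as baseline.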

Read-out in assay [15]: Matrix Metallopeptidase 9 (MMP9), MMP9 (gene 4318)
In words: BSK_KF3CT_MMP9: BioMAP Diversity Plus: KF3CT Assay for Matrix Metallopeptidase 9 (MMP9) Biomarker Activity (AID 2283074).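 For AC50: MMP9 protein level quantified by ELISA in the co-culture.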 The following applies: primary human keratinocytes with fibroblasts; actives raise or lower the signal. In outline: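 Keratinocyte plus foreskin fibroblast human primary skin co-culture was dosed with chemical and MMP-9 was quantified by ELISA 24 h later. Bidirectional curve fitting used DMSO as negative control and activity baseline.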

Read-out in assay [16]: Tumor necrosis factor (Homo sapiens) (UniProt P01375)
In words: BSK_LPS_TNFa: BioMAP Diversity Plus: LPS Assay for Tumour Necrosis Factor alpha (TNFa) Biomarker Activity (AID 2283085).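 For AC50: TNFa protein level quantified by ELISA in the co-culture.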 To be noted: primary human HUVEC with PBMC; actives raise or lower the signal. In outline: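 Human umbilical vein endothelial cells co-cultured with PBMC were exposed to test chemical and TNFa measured by ELISA 24 h after dosing. Bidirectional curve fitting was done relative to DMSO as negative control and baseline.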

Read-out in the next assay: CD38, CD38 (gene 952)
In words: BSK_SAg_CD38: BioMAP Diversity Plus: SAg Assay for CD38 Biomarker Activity (AID 2283087). To be noted: primary human HUVEC with PBMC; actives raise or lower the signal. The method, boiled down:
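Fluorescence ELISA of cell-surface CD38 served as the read-out, with either increase or decrease fitted against DMSO controls. Cells were a human umbilical vein endothelium plus PBMC co-culture under SEB/TSST-1 stimulation, measured 24 h after dosing.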

Read-out in a further assay: CD69, CD69 (gene 969)
The assay can be described thus: BSK_SAg_CD69: BioMAP Diversity Plus: SAg Assay for CD69 Biomarker Activity (AID 2283089).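 For AC50: cell surface CD69 protein quantified by ELISA with fluorescence detection.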 To be noted: primary human HUVEC with PBMC; actives raise or lower the signal. The method, boiled down:
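Values derive from bidirectional fitting relative to DMSO vehicle. Cells: umbilical vein endothelium plus peripheral blood mononuclear cells, treated 24 h before fluorescent ELISA for CD69.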

Read-out in assay [17]: E-selectin (Homo sapiens) (UniProt P16581)
In words: BSK_SAg_Eselectin: BioMAP Diversity Plus: SAg Assay for Eselectin Biomarker Activity (AID 2283091). To be noted: primary human HUVEC with PBMC; actives raise or lower the signal. In outline:
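Cell-surface E-selectin is read by ELISA at 24 h in the SAg co-culture of HUVEC and PBMC. Curves are fitted in both directions relative to DMSO. Parallel SRB total-protein staining tracks overt toxicity.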

A short description of assay [18]: BSK_SAg_PBMCCytotoxicity: PBMC Cytotoxicity Assessment in the BioMAP Diversity Plus: SAg Assay (AID 2283093).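 For AC50: PBMC superantigen activated with SEB plus TSST-1 one hour after compound addition.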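 Note: PBMC viability measured as Alamar Blue reduction fluorescence at 546/580 nm; fitted both ways against DMSO so a hit may be loss or gain of signal.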 The following applies: primary human HUVEC with PBMC. In outline:
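Human umbilical vein endothelial cells co-cultured with PBMC; PBMC (75,000/well) pre-treated with compound 1 h, then activated with SEB and TSST-1 (20 ng/mL final each) for 90 h. Alamar Blue added 6 h, fluorescence 546/580 nm; bidirectional fit versus DMSO.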

Molecules are shown by their SMILES. Activity calls are given as the source filed them. Rule for the calls: active = hit-call score of the fitted dose curve at least 0.9, where 1 is the maximum; inactive = score below 0.9.

E-selectin (Homo sapiens), sequence (P16581 whole entry, looked up): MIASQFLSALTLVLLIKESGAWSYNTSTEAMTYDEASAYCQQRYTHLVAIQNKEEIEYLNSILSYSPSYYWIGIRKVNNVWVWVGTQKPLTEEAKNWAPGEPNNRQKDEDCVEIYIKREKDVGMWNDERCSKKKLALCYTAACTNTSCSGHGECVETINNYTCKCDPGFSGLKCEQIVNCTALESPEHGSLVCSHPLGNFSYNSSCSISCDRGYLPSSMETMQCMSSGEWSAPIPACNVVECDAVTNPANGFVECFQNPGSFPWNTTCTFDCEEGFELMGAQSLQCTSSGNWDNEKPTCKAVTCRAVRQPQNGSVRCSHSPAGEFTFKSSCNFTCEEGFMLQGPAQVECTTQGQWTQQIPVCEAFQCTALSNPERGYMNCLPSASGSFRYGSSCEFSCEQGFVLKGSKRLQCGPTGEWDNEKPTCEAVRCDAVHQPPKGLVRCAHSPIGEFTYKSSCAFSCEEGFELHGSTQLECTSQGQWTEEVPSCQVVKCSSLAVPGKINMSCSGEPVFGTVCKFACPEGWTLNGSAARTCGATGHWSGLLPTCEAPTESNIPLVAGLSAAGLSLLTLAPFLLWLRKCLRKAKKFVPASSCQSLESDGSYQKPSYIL
Tumor necrosis factor (Homo sapiens), sequence (P01375 whole entry, looked up): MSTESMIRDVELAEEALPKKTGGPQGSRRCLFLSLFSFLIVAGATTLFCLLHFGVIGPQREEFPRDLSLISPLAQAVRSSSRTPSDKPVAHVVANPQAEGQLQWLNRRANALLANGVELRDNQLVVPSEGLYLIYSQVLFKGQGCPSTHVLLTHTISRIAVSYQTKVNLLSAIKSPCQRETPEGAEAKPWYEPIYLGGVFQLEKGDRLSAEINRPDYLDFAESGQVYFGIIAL

For the compound `CC(C)CCCCCCCOP(=O)(Oc1ccccc1)Oc1ccccc1`, the AC50 (usually the concentration at which the activity in the assay is half-maximal) in [1] was 9.9 µM (active); in assay [2], 11.2 µM (active); in assay [6], 3.97 µM (active); in assay [8] it was 3.21 µM (active); in assay [11], 5.29 µM (active); in assay [12], 8.47 µM (active). The AC50 is 11.3 µM (active) in assay [13]; 16.1 µM (active) in assay [14]; 11.2 µM (active) in assay [15]; 30.4 µM (active) in [16]; 25.9 µM (active) with CD38, CD38 (gene 952); 16.7 µM (active) with CD69, CD69 (gene 969). In addition, the values for the concentration at half-maximal activity (AC50) in assay [17] and in assay [18] were 24.4 µM (active) and 31 µM (active), respectively. Further, the outcome in assay [3], in assay [4], in assay [5], in assay [7], in assay [9] and in assay [10] was inactive.

Consider `CCc1cc(C)cc(CC)c1-c1c(OC(=O)C(C)(C)C)n2n(c1=O)CCOCC2`, for which the result in [1], in assay [2], in assay [3], in assay [4], in [5] and in assay [7] was inactive. Further, the result in assay [10], in assay [11], in assay [12], in [13], in assay [15] and in assay [16] was inactive. The outcome in the assay with CD38, CD38 (gene 952) was “inactive”; with CD69, CD69 (gene 969), “inactive”; in [17], “inactive”; in assay [18], “inactive”. In addition, the AC50 was 6.89 µM (active) in assay [6], 5.24 µM (active) in [8], 0.0822 µM (active) in assay [9] and 3.97 µM (active) in assay [14].

Consider `c1ccc(Nc2ccc3ccccc3c2)cc1`, for which the AC50 in [1] was 32.9 µM (active); in assay [2], 34.8 µM (active); in [3] it was 33 µM (active); in assay [6], 20 µM (active); in [11], 30.7 µM (active); in assay [12], 34.4 µM (active). For the same compound, the AC50 was 24.2 µM (active) in assay [13], 15.8 µM (active) in assay [14] and 28.3 µM (active) in [15]. Besides, the result in assay [4], in [5], in [7], in assay [8], in assay [9] and in assay [10] was inactive. The outcome in assay [16] is “inactive”; with CD38, CD38 (gene 952), “inactive”; with CD69, CD69 (gene 969), “inactive”; in assay [17], “inactive”; in assay [18] it was “inactive”.

Take `CCCCCCCCCCCC#N`: the result in assay [1], in assay [3], in assay [4], in [5], in assay [6] and in assay [7] was inactive. The result in assay [8], in [9], in assay [11], in [13], in [14] and in assay [15] was inactive. Moreover, the concentration at half-maximal activity (AC50) in assay [2] is 32.3 µM (active); in assay [10], 20.6 µM (active); in assay [12], 28.8 µM (active); in [16], 36.4 µM (active); with CD38, CD38 (gene 952) it was 35.6 µM (active); with CD69, CD69 (gene 969), 33.7 µM (active). The AC50 in [17] was 31.3 µM (active); in assay [18], 32 µM (active).

(Values after PubChem BioAssay (EPA / NIEHS).)
